Bioassay records as filed in PubChem.
The list is not random: actives were taken first. Their share in the collection is about 2.4%.
TDP1 block: TDP1 (human) enzyme inhibition. recombinant TDP1, AlphaScreen DNA substrate cleavage. Potency, µM (top dose mostly 130 µM), actives largely listed as inhibitors. 350,000 tested, 0.28% active; also: nearly all actives have a fitted effect of over 40% in size
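Compounds were preincubated with Tdp1 (1 nM final) for 15 min at room temperature before substrate (15 nM final) started a 5 min reaction; beads (10 ug/ml final) were then added for 10 min before AlphaScreen detection.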
Pol kappa inh: blocks human DNA polymerase kappa activity; purified Pol kappa, fluorescent DNA synthesis assay, 10 min; AID 588579; Q9UBT6; 400,000 tested, 0.53% active; Potency, µM (highest dose often 107 µM), actives largely listed as inhibitors
Target sequence (Q9UBT6 whole entry, looked up): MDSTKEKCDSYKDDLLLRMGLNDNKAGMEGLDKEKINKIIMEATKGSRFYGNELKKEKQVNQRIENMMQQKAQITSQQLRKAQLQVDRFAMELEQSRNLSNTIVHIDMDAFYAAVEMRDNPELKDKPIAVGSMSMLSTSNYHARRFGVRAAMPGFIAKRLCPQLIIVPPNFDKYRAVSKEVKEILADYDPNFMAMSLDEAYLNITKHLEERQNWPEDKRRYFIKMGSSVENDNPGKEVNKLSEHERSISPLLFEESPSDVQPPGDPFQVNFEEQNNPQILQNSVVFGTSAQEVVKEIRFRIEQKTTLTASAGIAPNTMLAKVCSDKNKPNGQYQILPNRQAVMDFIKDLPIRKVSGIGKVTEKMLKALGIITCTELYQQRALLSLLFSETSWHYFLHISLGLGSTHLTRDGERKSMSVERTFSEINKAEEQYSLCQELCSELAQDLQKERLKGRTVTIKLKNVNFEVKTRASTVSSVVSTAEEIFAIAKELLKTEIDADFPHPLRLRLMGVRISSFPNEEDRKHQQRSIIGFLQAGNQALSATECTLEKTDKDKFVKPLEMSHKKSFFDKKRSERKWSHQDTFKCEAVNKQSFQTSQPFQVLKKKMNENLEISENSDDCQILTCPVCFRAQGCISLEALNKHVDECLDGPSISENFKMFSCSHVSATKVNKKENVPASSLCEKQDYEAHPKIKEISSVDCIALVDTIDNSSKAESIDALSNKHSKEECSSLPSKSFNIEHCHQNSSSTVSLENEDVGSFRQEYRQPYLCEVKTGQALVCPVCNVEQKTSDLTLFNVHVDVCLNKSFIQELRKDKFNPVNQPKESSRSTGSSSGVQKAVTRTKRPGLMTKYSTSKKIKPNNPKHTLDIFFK
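Fluorescent qHTS in 1536-well format: enzyme (10 nM) and compound sat 15 min at room temperature before 50 nM substrate (final) was added. Signal taken at 0 and 10 min; no-enzyme buffer wells were negative controls.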
Pol eta inh: blocks human DNA polymerase eta activity | Q9Y253 | recombinant Pol eta, fluorescent DNA replication assay | Potency, µM (highest dose often 114 µM), usual class: inhibitors | 390,000 tested, 1.2% active
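Pol eta (10 nM) was preincubated with compounds for 15 min at room temperature, after which fluorescent replication substrate (50 nM final) was added to start the reaction. Fluorescence was read kinetically at 0 and 10 min.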
POLB inh: inhibitors of human DNA polymerase beta; P06746; Pol beta primer extension/strand displacement, fluorescence kinetic; Potency, µM (titrated, usually from 114 µM), most hits filed as inhibitors; 340,000 tested, 1.3% active; AID 485314
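Pol beta (10 nM) and compounds were preincubated 15 min at room temperature, then 50 nM substrate (final) started primer extension/strand displacement. Reads were taken at 0 and 10 min; concentration-response data were fitted to a four-parameter Hill equation.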
POLI inh: blocks human DNA polymerase iota activity | Q9UNA4 | Pol iota fluorescent replication assay, 10 min | Potency, µM (doses to about 115 µM), usual class: inhibitors | 390,000 tested, 1% active | AID 588590
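Fluorescent replication assay read twice, at 0 min and 10 min after adding 50 nM (final) substrate. Enzyme (10 nM) and compounds were first incubated 15 min at room temperature; enzyme-free buffer wells were negative controls.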
A number is an active result; – = inactive; ? = inconclusive; · = no result shown; ! = repeats disagree; [ ] = remark or other dose. Calls follow the shape of the dose curve; as a rule, active = well fitted curve in the direction sought with a large enough effect; inconclusive = small, poorly fitted or top-dose-only effect, or another doubt; inactive = no such curve, though single readings can be large; an effect the other way counts as inactive or inconclusive.

SMILES | TDP1 block | Pol kappa inh | Pol eta inh | POLB inh | POLI inh
CC(=O)OCC1=C(C(=O)O)N2C(=O)C(NC(=O)CCCC(N)C(=O)O)C2SC1 (stereo not drawn) | 25µM | ? | · | · | ·
Cc1cccc(N2C(=O)/C(=C/N3CCN(C(=O)c4ccco4)CC3)C(=O)NC2=S)c1 | – | – | – | – | –
C/C=C(/C)C(=O)O[C@H]1C(C)=C2C([C@@H]1OC(=O)CCCCCCC)[C@@](C)(OC(C)=O)C[C@@H](OC(=O)CCC)[C@@]1(O)[C@H]2OC(=O)[C@@]1(C)O (stereo partly drawn) | – | · | ? | ? | ?
O=C(O)c1cc[c]([Hg][Cl])cc1 | ? | – | – | 14µM | 1.8µM
COc1cc2c(cc1O)C[C@H]1NCCc3cc4c(c-2c31)OCO4 | – | ? | ? | 40µM | 14µM
CCOC(=O)c1c(-n2c(C)cc(C=C3C(=O)NC(=S)NC3=O)c2C)sc2c1CCCC2 | – | ? | 28µM | 22µM | ?
O=C1/C(=C/c2ccc(N(CCCl)CCCl)cc2)Cc2ccccc21 | · | – | · | · | –
On1ccccc1=S | · | – | – | · | ?
Cc1cccc(C(=O)Nc2nnc(SCC(=O)NCc3ccco3)s2)c1 | · | – | – | · | –
O=C1NC(=O)N(Cc2ccco2)C(=O)/C1=C/c1ccc(-c2cccc([N+](=O)[O-])c2)o1 | · | 22µM | 8.9µM | 18µM | 7.9µM
CC[C@@]1(O)C(=O)OCc2c1cc1n(c2=O)Cc2cc3c(O)cccc3nc2-1 | ? | 30µM | · | · | ·
CC(C)(Oc1ccc(Cl)cc1)C(=O)OCC(=O)N1CCN(c2ccccc2)CC1 | – | – | – | · | –
O=c1[nH]c(O)c(C=Nc2ccc(Cl)cc2Cl)c(=O)[nH]1 | · | – | – | ? | –
COC(=O)Cn1cc(/C=C2\C(=O)NC(=O)N(c3ccc(OC)cc3)C2=O)c2ccccc21 | · | – | – | – | ?
COc1ccc(N2C(=O)NC(=O)/C(=C\c3cn(CC(=O)N4CCOCC4)c4ccccc34)C2=O)c(OC)c1 | · | – | – | – | 13µM
Oc1ccc(/C=N/NP(=S)(c2ccccc2)c2ccccc2)c(O)c1O | – | – | ? | 14µM | ?
NC(Cc1cc(O)c(O)cc1O)C(=O)O (stereo not drawn) | 0.18µM | 0.67µM | 0.28µM | 0.11µM | 0.4µM
O=c1cc(-c2ccc(O)cc2)oc2c([C@H]3O[C@@H](CO)[C@@H](O)[C@@H](O)[C@@H]3O)c(O)cc(O)c12 | – | –[12 µM] | · | · | ·
COC(C(=O)C(O)C(C)O)C1Cc2cc3cc(OC4CC(OC5CC(O)C(OC)C(C)O5)C(OC(C)=O)C(C)O4)c(C)c(O)c3c(O)c2C(=O)C1OC1CC(OC2CC(OC3CC(C)(O)C(OC(C)=O)C(C)O3)C(O)C(C)O2)C(O)C(C)O1 (stereo not drawn) | – | 21µM | · | · | ·
CN(C)[C@@H]1C(=O)C(C(N)=O)=C(O)[C@@]2(O)C(=O)C3=C(O)c4c(O)cccc4[C@@](C)(O)C3C[C@@H]12 (stereo partly drawn) | · | 79µM | – | · | ?
COc1c(CC=C(C)C)c2c(c3oc(=O)c(-c4ccc(O)cc4)c(O)c13)C=CC(C)(C)O2 | – | ? | · | · | ·
C=CCOc1ccc(CC2C(=O)N(C)C(=O)N(C)C2=O)cc1 | – | – | 16µM | ? | ?
Cc1ccc(NC(=O)COC(=O)/C=C/c2ccco2)cc1S(=O)(=O)N(C)C | – | – | 16µM | ? | ?
CC1=C(O)C(=O)C=C2C1=CC=C1[C@]2(C)CC[C@@]2(C)C3C[C@](C)(C(=O)O)CC[C@@]3(C)CC[C@@]12C (stereo partly drawn) | – | ? | · | · | ·
Cc1cc(C=C(C#N)C#N)ccc1N1CCCC1 | – | – | – | – | 89µM
SMILES | TDP1 block | Pol kappa inh | Pol eta inh | POLB inh | POLI inh
CCOC(=O)c1c(-n2c(C)cc(/C=C3/C(=O)NC(=O)N(CC)C3=O)c2C)sc2c1CCCC2 | · | – | ? | · | ?
NCC(CC(=O)O)C1CCCCC1 (stereo not drawn) | – | – | – | – | 100µM
O=C(O)c1ccccc1-c1c2cc(Br)c(=O)cc-2oc2[c]([Hg])c(O)c(Br)cc12 | – | 16µM | · | · | ·
CC(=O)OCC1=C(C(=O)O)N2C(=O)[C@@H](NC(=O)CCC[C@@H](N)C(=O)O)[C@H]2SC1 | · | – | · | · | ·
O=C1NC(=O)N(c2ccccc2)C(=O)/C1=C/c1coc2ccc(O)cc2c1=O | · | ? | ? | – | 22µM
COc1cccc2c1C(=O)c1c(O)c3c(c(O)c1C2=O)C[C@@](O)(C(=O)CO)C[C@@H]3O[C@H]1C[C@H](N)[C@H](OC2CCCCO2)[C@H](C)O1 (stereo partly drawn) | · | 10µM | · | · | ?
COc1cc(/C=C/[N+](=O)[O-])ccc1O | – | – | – | – | 32µM
C/C1=C\[C@@H](C)C/C=C/[C@H]2[C@@H]3O[C@]3(C)[C@@H](C)[C@H]3[C@H](Cc4c[nH]c5ccccc45)NC(=O)[C@]32C(=O)/C=C/C(=O)[C@@H]1O | – | ? | ? | 22µM | ?
CCCCC/C=C\C[C@@H](/C=C/C=C\C/C=C\CCCC(=O)O)OO | – | –[19.4 µM] | · | · | ·
CC(C)OCCCNC(=O)c1c(N)n(CC2CCCO2)c2nc3ccccc3nc12 (stereo not drawn) | · | – | – | ? | 7.1µM
Cc1cc(C=C2C(=O)N(C)C(=S)N(C)C2=O)c(C)n1-c1ccncc1 | – | – | 35µM | ? | –
COc1ccccc1N1C(=O)NC(=O)/C(=C\c2cnn(-c3ccccc3)c2)C1=O | – | – | 40µM | 25µM | 18µM
CN(C)C(=O)Cl | – | · | · | · | ·
CN(C)C1C(=O)C(C(N)=O)=C(O)[C@@]2(O)C(=O)C3=C(O)c4c(O)cccc4[C@](C)(O)C3C(O)C12 (stereo partly drawn) | · | 2.8µM | · | · | ·
CCC1(C)CC(C(N)=S)CCO1 (stereo not drawn) | – | – | – | – | ?
COc1ccc(C(=O)Nc2ccccc2C(=O)NC(C(=O)NCc2ccco2)C(C)C)cc1 (stereo not drawn) | – | – | 8.9µM | – | –
CC[C@@]1(O)C(=O)OCc2c1cc1n(c2=O)Cc2cc3ccccc3nc2-1 | – | – | – | – | –
C=CCN1C(=O)NC(=O)/C(=C\c2ccc(-c3ccccc3[N+](=O)[O-])o2)C1=O | – | – | ? | ? | ?
O=C(O)c1cccc(Cl)c1 | – | · | · | · | ·
CC(N)C(=O)NCC(=O)NC1CSSCC(C(=O)O)NC(=O)C(CO)NC(=O)C(C(C)O)NC(=O)C(Cc2ccccc2)NC(=O)C(C(C)O)NC(=O)C(CCCCN)NC(=O)C(Cc2c[nH]c3ccccc23)NC(=O)C(Cc2ccccc2)NC(=O)C(Cc2ccccc2)NC(=O)C(CC(N)=O)NC(=O)C(CCCCN)NC1=O (stereo not drawn) | · | –[19.4 µM] | · | · | ·
COc1ccc(NC(=O)CSc2oc(-c3cccs3)nc2S(=O)(=O)c2ccccc2)c(OC)c1 | – | – | – | – | ?
N[C@@H](CCl)C(=O)O | – | – | – | – | –
C[C@H](N)C(=O)NCC(=O)N[C@H]1CSSC[C@@H](C(=O)O)NC(=O)[C@H](CO)NC(=O)[C@H]([C@@H](C)O)NC(=O)[C@H](Cc2ccccc2)NC(=O)[C@H]([C@@H](C)O)NC(=O)[C@H](CCCCN)NC(=O)[C@@H](Cc2c[nH]c3ccccc23)NC(=O)[C@H](Cc2ccccc2)NC(=O)[C@H](Cc2ccccc2)NC(=O)[C@H](CC(N)=O)NC(=O)[C@H](CCCCN)NC1=O | – | – | · | · | ·
Cc1cccn2c(=O)cc(COc3cccc(NC(=O)COc4ccc(F)cc4)c3)nc12 | – | – | ? | – | –
Cc1[nH]n(-c2ccccc2)c(=O)c1C(c1cccc([N+](=O)[O-])c1O)c1c(C)[nH]n(-c2ccccc2)c1=O | – | – | – | – | 0.28µM
SMILES | TDP1 block | Pol kappa inh | Pol eta inh | POLB inh | POLI inh
COCCCn1c(N)c(C(=O)NCCC(C)C)c2nc3ccccc3nc21 | ? | – | – | – | 4.5µM
Cc1cc(I)ccc1Nc1c(C(=O)NOCC2CC2)cc(F)c(F)c1F | – | ? | · | · | ·
C=C/C(=C/C(=O)C[C@H](C)C[C@@H](C)CC[C@H](O)[C@H](C)C(=O)C[C@@H](O)[C@H](C)[C@@H](C)OC(=O)C[C@@H](O)C1=C(C)C(=O)OC1=O)CC | –[21 µM] | 4.7µM | · | · | ·
N#CSCSC#N | – | · | · | · | ·
C[n+]1cc(P(=S)(c2ccccc2)c2ccccc2)n2ccccc21 | – | · | · | · | ·
CCN(CC)c1ccc(/C=C/[N+](=O)[O-])cc1 | – | – | – | – | ?
COc1ccc(Cn2c(N)c(C(=O)NCc3ccco3)c3nc4ccccc4nc32)cc1 | – | – | ? | 56µM | ?
O=c1[nH]c(=O)n(Cc2ccccc2Cl)c(O)c1/C=C1/C=CC=N1 | – | ? | ? | ? | 45µM
CCCNC(=O)c1c(N)n(CC2CCCO2)c2nc3ccccc3nc12 (stereo not drawn) | – | – | – | – | –
